Bioassay records deposited in PubChem BioAssay by The Scripps Research Institute Molecular Screening Center.
IDE cell inh = inhibits human insulin-degrading enzyme in HEK cells; inhibition, % at 5.59 µM; P14735; FAbetaB cleavage, fluorescence polarization; AID 434962; hit rate 0.41% among 320,000;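 active = percent inhibition above the average of all tested compounds plus 3 SD, set per screening campaign, cut at about 16% in these data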;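 note: IDE supplied by intact live HEK cells; FP after avidin binding of uncleaved biotin substrate so inhibition keeps polarization high; 0% = DMSO wells and 100% = 60 µM reference IDE inhibitor Ii1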
NOD2-RIPK2 inh = blocks binding of human NOD2 to RIPK2; CHO BLA complementation NOD2-RIPK2, CCF4 ratio; inhibition, % at 4.98 µM; hit rate 0.38% among 360,000; in the data active = inhibition above about 21%;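 note: 0% = vehicle only and 100% = reference blocker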
IDE cell activ = boosts human insulin-degrading enzyme activity in HEK cells | activation, % at 5.96 µM | hit rate 0.073% among 340,000 | AID 493087 | P14735 | FAbeta-B cleavage, fluorescence polarization; 0% vehicle, 100% cell-free pure enzyme wells;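 active = activation above the mean of all tested compounds plus 3 SD, set per screening campaign, cut at about 17% in these data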
TLR9-MyD88 inh = inhibitors of human TLR9-MyD88 binding; Q9NR96+Q99836; inhibition, % at 4.98 µM; CHO BLA complementation TLR9-MyD88, CCF4 FRET ratio; hit rate 0.21% among 340,000; AID 504734;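 active = inhibition above the mean over all tested compounds plus 3 SD, cut at about 21% in these data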;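 note: 0% = DMSO only wells and 100% = clavulanate BLA inhibitor control wells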
TLR4 MyD88 comp = inhibitors of human TLR4-MyD88 binding; HeLa CL3-4 TLR4/MyD88 BLA complementation, FRET ratio; hit rate 0.18% among 200,000; inhibition, % at 8.4 µM; O00206+Q99836; in the data active = inhibition above about 25%;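 note: 0% = vehicle and 100% = reference inhibitor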
Starred values were filed as active, the others as inactive; · = not tested or not shown. Rows were chosen to be rich in hits. Some 0.86% of all compounds tested hit in one or more screens of this group.

SMILES	IDE cell inh	NOD2-RIPK2 inh	IDE cell activ	TLR9-MyD88 inh	TLR4 MyD88 comp
Cc1ccc(-n2c(O)c(/C=C3/C(c4ccccc4)=Nc4ccccc43)c(=O)[nH]c2=O)cc1	3	-3	4	3	12
COc1cc(NC(=O)c2csc(-c3ccncc3)n2)cc(C(=O)Nc2cccc(C(F)(F)F)c2)c1	2	-10	2	-12	·
Cc1ccc2c(c1)-c1[nH]c(=S)ncc1CS2	19*	3	-12	-8	9
Cc1ccc2nc(-c3ccc(NC(=O)CN4CCN(C(=O)c5ccco5)CC4)cc3)sc2c1	18*	6	-8	7	-9
CCOc1ccc(NC(=O)Cn2ncc3ccccc32)cc1	·	-5	-2	-4	·
COc1ccc(C(=O)Nc2ccc(NS(=O)(=O)c3ccccc3)cc2)cc1OC	-2	-11	3	-8	·
Fc1cc(F)c2nc(Nc3nc4cc5c(cc4s3)OCO5)sc2c1	0	-6	4	-7	-16
CCOC(=O)c1c[nH]c(=S)n(-c2ccccc2)c1=O	-4	-13	3	-5	·
CC(C)c1ccc(/C=C/C(=O)NC(=S)Nc2ccc(CN3CCOCC3)cc2)cc1	18*	3	-10	4	-24
O=C(CCc1nc2ccccc2c(=O)[nH]1)Nc1ccc(N2CCCCC2)cc1	17*	2	-7	-2	-1
CC(C)CCNC(=O)Nc1ccc2c(c1)N(C)C(=O)CS2	0	-13	0	-4	-4
C#CCOCCOCCOCCNc1nc(N2CCN(C(=O)CCCCCCCCCCNC(=O)[C@H]([C@@H](C)CC)n3cc(CCCCN=C(N)N)nn3)CC2)nc(N2CCN(C(=O)CCCCCCCCCCNC(=O)[C@H](CO)n3cc(CCCCCN)nn3)CC2)n1	4	31*	40*	35*	·
COc1cc(/C=C2\SC(=Nc3ccc(O)cc3)NC2=O)cc(OC)c1OC	-3	·	·	·	·
Cc1cc(C)n2nc(C(=O)Nc3ccc(N4CCOCC4)cc3)nc2n1	-1	3	-2	4	-3
Cc1cc(C=O)c2c(c1)C=CC1(Oc3ccccc3C(=O)N1C)O2 (stereo not drawn)	25*	·	·	·	-15
O=C(Nc1cccc(S(=O)(=O)N2CCOCC2)c1)C1CCN(S(=O)(=O)c2ccccc2)CC1	-3	4	1	3	·
CN1C(=O)C(N=Nc2ccccc2C(=O)O)N(C)C1=S (stereo not drawn)	21*	-1	-42	-4	1
COc1cc(C2Nc3cccc4cccc(c34)N2)cc(OC)c1O	-6	3	28*	1	-13
O=C(c1ccccc1)N1CCN(c2ccc([N+](=O)[O-])c(NCc3cccnc3)c2)CC1	-5	-4	20*	-4	-20
Cc1ccc(-c2cc(C(F)(F)F)c(C#N)c(SCCC#N)n2)o1	-4	-9	3	-21	-18
CCCCCN1C=CC=C/C1=C\C=C(C#N)C#N	16	0	·	·	·
COc1ccc(C(=O)/C=C/c2cn(CN3CCN(C)CC3)c3ccccc23)cc1	10	21*	-9	12	18
CCCCCCc1cc2cc(-c3nnc(-c4ccccc4OC)o3)c(=O)oc2cc1O	48*	0	5	-6	-11
CCn1c(COc2ccc(C)cc2)nnc1SCC(=O)C(C)(C)C	2	-6	-5	3	14
O=C(O)c1ccc(N=Nc2c(O)ccc3ncccc23)cc1	-33	0	39*	-1	·
SMILES	IDE cell inh	NOD2-RIPK2 inh	IDE cell activ	TLR9-MyD88 inh	TLR4 MyD88 comp
c1ccc2c(c1)CCN(c1ncnc3nc[nH]c13)C2	-3	-3	-5	-99	0
CC(=O)Nc1cccc(/C(C)=N/NS(=O)(=O)c2ccc(C)cc2)c1	6	-2	3	-2	-7
COc1ccc(NCC(O)COc2ccc(C(C)(C)C)cc2)cc1 (stereo not drawn)	-2	16	22*	1	4
COC(=O)c1ccccc1NC(=O)c1nc(S(=O)(=O)Cc2ccccc2)ncc1Cl	-2	2	2	8	·
C#CCOCCOCCOCCNc1nc(N2CCN(C(=O)CCCCCCCCCCNC(=O)[C@H]([C@@H](C)CC)n3cc(CCCCCN)nn3)CC2)nc(N2CCN(C(=O)CCCCCCCCCCNC(=O)[C@@H]([C@H](C)CC)n3cc(CCCCCN)nn3)CC2)n1	-8	·	·	·	·
Cc1sccc1C1C(C#N)=C(N)SC(N)=C1C#N	18*	·	·	·	-10
Cc1oc(-c2ccc(Cl)cc2)nc1CS(=O)CC(=O)NC(C)c1ccccc1 (stereo not drawn)	-5	8	-3	-11	·
CCC(=O)NC(C)c1cc(Cl)c2ccccc2c1O (stereo not drawn)	5	3	-1	-4	·
CC(OC(=O)c1cccnc1Cl)C(=O)NCc1ccccc1 (stereo not drawn)	-2	-4	3	-28	·
Cc1ccnc(N/C=C(/NC(=O)c2ccccc2)C(=O)N/N=C\c2ccc(Cl)cc2)n1	32*	-56	-29	3	·
O=C(CSc1nc2ccccc2[nH]1)c1ccccc1F	1	-2	-4	-3	·
CCOC(=O)c1ccc(NC(=O)Nc2ccc(Cl)cn2)cc1	-3	-7	6	0	-6
COC(=O)C1=C(C)N(Cc2ccccc2)C(=NCc2cccc(Cl)c2)N[C@H]1c1cccc(F)c1	3	-3	18*	-3	·
OCCCc1nc2n(n1)C(c1cccs1)C=C(c1ccccc1)N2 (stereo not drawn)	78*	·	·	·	24
COc1ccc(Cn2c(SCc3ccc(C)cc3)nc3cc(OC)c(OC)cc3c2=N)cc1Cl	1	5	20*	3	-5
CCC(=O)Nc1ccc(NC(=S)NC(=O)c2oc3ccccc3c2C)cc1	1	7	2	-12	-14
O=C(CSc1nc(N2CCOCC2)nc(N2CCOCC2)n1)Nc1ccc([N+](=O)[O-])cc1	-14	1	23*	3	·
CC(C)(C)C1C/C(=C/c2ccccn2)C(=O)/C(=C/c2ccccn2)C1 (stereo not drawn)	-9	27*	3	1	0
CC1=C(C(=O)OCc2ccccc2)C(c2ccc(Br)cc2)NC(=O)N1CCCCCC(=O)O (stereo not drawn)	-2	-5	38*	2	·
CCc1cc2c(=O)nc3n(c2s1)Cc1ccccc1/C3=C(/O)c1cccc([N+](=O)[O-])c1	-4	0	1	14	1
CCOc1ccc(-c2cn(-c3ccc(OC)cc3)c(SC)n2)cc1	17*	-6	-1	-9	-7
O=c1c2c([N+](=O)[O-])cc([N+](=O)[O-])cc2sn1-c1ccc(Br)cc1	96*	-3	-53	4	-19
